Among all 350,000 compounds or so, about 9,900 (2.8%) were called active. Roughly 15% stayed inconclusive and do not appear here. Calls follow the shape of the dose curve; as a rule, active = well fitted activation curve with a large enough effect; inconclusive = small, poorly fitted or top-dose-only effect; inactive = no such curve, though single readings can be large or run the other way. The list comes from a sample in which actives are over-represented; it also holds similar structures and randomly drawn compounds. Where a call stands in place of a potency, no number is given.
assay: A quantitative high throughput screen for small molecules that induce DNA re-replication in MCF 10a normal breast cells.; also: nearly all actives have a fitted effect of over 50% in size; settings: MCF 10A DNA re-replication, Hoechst nuclear intensity, 48 h; series mostly up to 46.1 µM
Potency is read from the fitted curve at half-maximal effect.

| Compound | Potency |
| --- | --- |
| O=S(=O)(c1ccccc1)c1nc(-c2ccccc2F)oc1NCc1cccnc1 | inactive |
| S=c1[nH]nc(-c2ccc(Cl)cc2)n1CC1CCCO1 (stereo unspecified) | inactive |
| COc1cccc(CC2(CO)CCCN(Cc3ccc(OC(F)F)cc3)C2)c1 (stereo unspecified) | inactive |
| NC(=O)c1cc(-c2cccnc2)nc2ccc(Br)cc12 | inactive |
| O=C(Nc1sc2c(c1C(=O)O)CCC2)c1ccccc1F | inactive |
| O=C(C[C@H]1C/C=C\C[C@@H](NC(=O)OCC2c3ccccc3-c3ccccc32)C(=O)O[C@@H](c2ccccc2)CNC1=O)N[C@H](CO)Cc1ccccc1 | 10.3 µM (active) |
| O=C(Nc1cccc(C(F)(F)F)c1)c1cc(Br)cc(Br)c1O | 4.73 µM (active) |
| COc1ccc(NC(=O)CNC(=O)Cc2ccccc2)cc1OC | inactive |
| CC(Nc1ccc([N+](=O)[O-])cc1[N+](=O)[O-])c1ccccc1 (stereo unspecified) | inactive |
| CC(Sc1nnc(C2CC2)n1C1CC1)C(=O)Nc1ccc(C(N)=O)cc1 (stereo unspecified) | inactive |
| Cc1ccc(Nc2c(O)nc[nH]c2=O)cc1C | inactive |
| COc1cc(NS(=O)(=O)c2ccc(N/C=C(\C=O)c3nc4cc(Cl)ccc4o3)cc2)nc(OC)n1 | 20.6 µM (active) |
| COc1ccc(CNC(=O)c2ccc(NS(=O)(=O)c3ccc4[nH]c(=O)[nH]c4c3)cc2)cc1OC | inactive |
| Cc1cccc(C(=O)NCCCN(C)CCCNC(=O)c2cccc(C)c2)c1 | inactive |
| O=C(Cc1ccc(Br)cc1)N1CCN(c2ccccn2)CC1 | inactive |
| COC(=O)c1ccc(CNC(=O)Cn2cc(C)c(=O)[nH]c2=O)cc1 | inactive |
| Nc1cc(N)nc(SCC(=O)Nc2cccc(S(=O)(=O)N3CCCCC3)c2)n1 | inactive |
| CCOc1cc(C=NNC(=O)CCCC(=O)NN=Cc2ccc(O)c(OCC)c2)ccc1O | inactive |
| O=C(OCCN1C(=O)c2ccccc2C1=O)[C@@H]1CC(O)CN1S(=O)(=O)c1ccccc1[N+](=O)[O-] (stereo partly specified) | inactive |
| CC(=O)NC12CC3CC(C1)CC(C(=O)N1CCN(S(=O)(=O)c4cccs4)CC1)(C3)C2 | inactive |
| CSc1nc(-c2ccccc2)nc(C(Cl)Cl)n1 | 2.59 µM (active) |
| COc1ccc(C(=O)NN(C)c2nc(-c3ccccc3)cc(C)c2S(C)(=O)=O)cc1 | inactive |
| CC1CCCCC1NCC(=O)Nc1ccccc1C(=O)Nc1ccccc1 (stereo unspecified) | inactive |
| Cc1c(Cl)cnc(NC(=O)COC(=O)C2CCCC2)c1Cl | inactive |
| Cc1cccc(OCc2nnc(SCc3nc4cc(C(F)(F)F)ccc4c(=O)[nH]3)o2)c1 | 5.8 µM (active) |
| Cc1c(C(=O)N/N=C/c2ccccc2)[nH]c2c([N+](=O)[O-])cccc12 | 4.11 µM (active) |

| Compound | Potency |
| --- | --- |
| CCC(=O)Nc1ccc(C(=O)Nc2cccc(OC)c2)cc1 | inactive |
| CCc1noc(C)c1C(=O)Nc1nc2ccc(OC)cc2s1 | inactive |
| CCCC(NCC(=O)Nc1ccccc1C(=O)NC1CC1)c1ccccc1 (stereo unspecified) | inactive |
| COc1ccccc1CNC(=O)c1cc(=O)c2ccccc2o1 | inactive |
| O=C1C[C@@H]2c3c(cccc3CN1Cc1ccccc1)C[C@@H](O)[C@H]2O | inactive |
| O=C1CC2(CCCC2)C(=O)N1CN1CCN(S(=O)(=O)c2ccc(F)cc2F)CC1 | inactive |
| CSc1ncccc1C(=O)Nc1cccc(S(=O)(=O)N2CCOCC2)c1 | inactive |
| CC1O[C@H](OC2C(COC3OC(CO)C(O)[C@H](O)C3O)OC(OC3CC[C@]4(C)C(CC[C@@]5(C)[C@@H]4C=C[C@]46OC[C@@]7(CCC(C)(C)C[C@H]74)C(O)C[C@@]56C)C3(C)C)C(O)C2O)C(O)C(O)C1O (stereo partly specified) | inactive |
| COc1ccccc1N1CC(C(=O)NCCN2C(=O)S/C(=C\c3cccnc3)C2=O)CC1=O (stereo unspecified) | inactive |
| CC1CCN(C(=O)c2ccc(S(=O)(=O)Cc3cc(F)ccc3F)c([N+](=O)[O-])c2)CC1 | 18.4 µM (active) |
| Cc1nn(-c2ccccc2)c(Cl)c1C(=O)Nc1ccccc1 | inactive |
| O=C(C1=C[C@H](c2coc3ccccc3c2=O)C[C@H](OCc2ccc(CO)cc2)O1)N1CCOCC1 | inactive |
| C=CCSC1=C(C#N)C(c2cc(Br)c(O)c(OC)c2)CC(=O)N1 (stereo unspecified) | inactive |
| Cc1ccc2c(O)c(Cc3ccccc3)c(=O)[nH]c2n1 | inactive |
| Cc1ccc(OCC(=O)N2CCN(S(=O)(=O)c3ccc(Cl)s3)CC2)cc1C | inactive |
| CCC(C(=O)N1CCN(S(=O)(=O)c2sc(C(=O)O)c(C)c2C(=O)O)CC1)c1ccccc1 (stereo unspecified) | inactive |
| COCC(=O)N=Nc1c(O)[nH]c2ccccc12 | inactive |
| O=C(O)C(c1cccs1)C1(O)CCCCC1 (stereo unspecified) | inactive |
| NC(=O)c1ncn([C@@H]2O[C@H](CNCc3cnc(N4CCOCC4)s3)[C@@H](O)[C@H]2O)n1 | inactive |
| COCCCn1c(-c2cccs2)nc2nc3ccccc3nc21 | 18.4 µM (active) |
| O=C(OCC(=O)N1CCCCCC1)c1ccc(Br)c(S(=O)(=O)N2CCOCC2)c1 | inactive |
| CCCN(CC(=O)Nc1ccccc1C)C(=O)c1cc(=O)[nH]c2ccccc12 | inactive |
| C#CCOCCOCCOCCNc1nc(N2CCN(C(=O)Cn3cc(CCO)nn3)CC2)nc(N2CCN(C(=O)Cn3cc(CCCN=C(N)N)nn3)CC2)n1 | inactive |
| O=C1OC[C@@H]2CCCN2C(=O)[C@H](CC(=O)N(CCO)Cc2ccccc2)C/C=C\CC[C@@H]1Cc1ccc(F)cc1 | inactive |
| CCO/N=C(/C)c1c(O)cc(-c2ccccc2)n(-c2ccccc2)c1=O | 14.6 µM (active) |

Source: PubChem BioAssay AID624296 (National Center for Advancing Translational Sciences (NCATS), 2012)
